# In publication PMC7862700, “An all-to-all approach to the identification of sequence-specific readers for epigenetic DNA modifications on cytosine”:
# Key:
# Assay in all cases: DAPPL (digital affinity profiling via proximity ligation, sequencing); 10 mM Tris-HCl pH 7.5, 50 mM NaCl, 1 mM DTT, 4% glycerol, room temperature, 30 min; GST-TFs on glutathione beads, 16-mer random dsDNA library, 0.1% formaldehyde crosslink after washing; high values mean tight binding
# Details in all cases: protein: recombinant; tags: N-terminal GST; dsDNA, one strand shown
# ELK1 = molecular target: T1, ELK1 (Homo sapiens, UniProt P19419 1-428)
# T1 sequence: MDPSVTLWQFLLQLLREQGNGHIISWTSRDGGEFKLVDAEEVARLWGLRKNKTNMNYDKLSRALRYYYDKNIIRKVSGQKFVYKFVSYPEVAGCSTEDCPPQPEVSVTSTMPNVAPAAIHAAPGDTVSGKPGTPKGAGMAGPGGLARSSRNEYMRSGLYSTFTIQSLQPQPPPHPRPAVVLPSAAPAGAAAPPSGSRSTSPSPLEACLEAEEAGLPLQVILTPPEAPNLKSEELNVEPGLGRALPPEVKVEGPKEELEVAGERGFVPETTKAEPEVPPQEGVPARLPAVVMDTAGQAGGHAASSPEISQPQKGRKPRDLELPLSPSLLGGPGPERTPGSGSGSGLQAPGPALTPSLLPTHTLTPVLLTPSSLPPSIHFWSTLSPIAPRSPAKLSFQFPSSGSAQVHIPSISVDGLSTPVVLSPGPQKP
# Method in brief: (§1)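 GST fusions of human transcription factors were expressed in yeast and captured with glutathione beads. Once given DNA barcodes and pooled alongside a tag-only sample, they were incubated for 30 min at room temperature with 200 nmole of a random double-stranded 16-mer DNA library in Tris/NaCl/DTT/glycerol buffer, then washed, crosslinked (0.1% formaldehyde), proximity-ligated, PCR-amplified and sequenced on an Illumina NextSeq500. The binding signal of each hexamer is its read frequency for a factor divided by its frequency for the tag-only sample.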
# GABPA = molecular target: T2, GABPA (Homo sapiens, UniProt Q06546 1-454)
# T2 sequence: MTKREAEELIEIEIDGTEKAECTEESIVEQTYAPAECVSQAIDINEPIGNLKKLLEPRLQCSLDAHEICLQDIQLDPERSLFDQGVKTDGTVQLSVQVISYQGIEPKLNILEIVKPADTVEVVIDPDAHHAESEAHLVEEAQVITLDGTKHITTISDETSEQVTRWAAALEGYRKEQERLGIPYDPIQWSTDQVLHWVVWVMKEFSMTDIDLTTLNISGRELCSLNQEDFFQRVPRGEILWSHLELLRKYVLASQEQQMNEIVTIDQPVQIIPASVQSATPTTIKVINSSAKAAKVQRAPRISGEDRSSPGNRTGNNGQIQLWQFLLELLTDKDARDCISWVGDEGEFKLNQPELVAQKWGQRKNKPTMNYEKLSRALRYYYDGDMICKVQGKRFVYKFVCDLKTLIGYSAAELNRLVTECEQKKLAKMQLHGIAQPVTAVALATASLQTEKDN
# Method in brief: as §1
# ERG = molecular target: T3, ERG (Homo sapiens, UniProt P11308 1-479)
# T3 sequence: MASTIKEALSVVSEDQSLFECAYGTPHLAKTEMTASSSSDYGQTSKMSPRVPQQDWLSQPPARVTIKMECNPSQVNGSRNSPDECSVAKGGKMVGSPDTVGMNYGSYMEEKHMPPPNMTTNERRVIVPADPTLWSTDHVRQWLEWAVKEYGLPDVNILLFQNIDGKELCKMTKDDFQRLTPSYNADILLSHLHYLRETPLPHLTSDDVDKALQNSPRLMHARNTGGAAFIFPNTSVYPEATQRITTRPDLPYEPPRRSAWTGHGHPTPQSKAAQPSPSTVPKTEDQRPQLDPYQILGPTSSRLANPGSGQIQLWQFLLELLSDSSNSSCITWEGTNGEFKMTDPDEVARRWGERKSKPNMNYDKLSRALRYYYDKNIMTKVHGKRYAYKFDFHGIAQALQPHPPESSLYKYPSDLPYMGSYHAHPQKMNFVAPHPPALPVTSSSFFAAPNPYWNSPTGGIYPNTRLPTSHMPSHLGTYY
# Method in brief: as §1
# ELF1 = ELF1 (Homo sapiens, UniProt P32519 1-619)
# ELF1, sequence (P32519 whole entry): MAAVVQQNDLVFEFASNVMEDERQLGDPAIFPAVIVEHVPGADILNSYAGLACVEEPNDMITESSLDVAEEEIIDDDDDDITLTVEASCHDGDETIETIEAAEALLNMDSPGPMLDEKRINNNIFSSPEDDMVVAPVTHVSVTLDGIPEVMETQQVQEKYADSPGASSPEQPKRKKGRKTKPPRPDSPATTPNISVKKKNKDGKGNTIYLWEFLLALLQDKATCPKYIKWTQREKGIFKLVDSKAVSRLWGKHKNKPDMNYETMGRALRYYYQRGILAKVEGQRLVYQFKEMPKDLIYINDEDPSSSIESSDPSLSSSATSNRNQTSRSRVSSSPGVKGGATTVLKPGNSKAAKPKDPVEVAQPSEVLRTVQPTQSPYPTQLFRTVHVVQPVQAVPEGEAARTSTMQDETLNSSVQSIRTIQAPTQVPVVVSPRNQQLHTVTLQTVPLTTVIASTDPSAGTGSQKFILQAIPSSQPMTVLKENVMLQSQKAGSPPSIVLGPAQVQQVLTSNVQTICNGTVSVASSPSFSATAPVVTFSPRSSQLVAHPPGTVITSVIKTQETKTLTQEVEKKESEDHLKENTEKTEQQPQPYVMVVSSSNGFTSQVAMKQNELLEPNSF
# Method in brief: as §1
# EHF = molecular target: T4, EHF (Homo sapiens, UniProt Q9NZC4 1-300)
# T4 sequence: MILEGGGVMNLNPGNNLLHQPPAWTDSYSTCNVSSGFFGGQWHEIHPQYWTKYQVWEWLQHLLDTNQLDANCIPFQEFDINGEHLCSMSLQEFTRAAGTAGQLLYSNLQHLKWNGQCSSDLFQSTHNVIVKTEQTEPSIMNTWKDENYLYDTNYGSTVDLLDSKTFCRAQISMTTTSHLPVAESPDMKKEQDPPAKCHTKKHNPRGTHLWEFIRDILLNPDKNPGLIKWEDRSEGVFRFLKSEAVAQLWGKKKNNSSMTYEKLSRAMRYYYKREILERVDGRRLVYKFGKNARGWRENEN
# Method in brief: as §1
# SPIB = SPIB (Homo sapiens, UniProt Q01892 1-262)
# SPIB, sequence (Q01892 whole entry): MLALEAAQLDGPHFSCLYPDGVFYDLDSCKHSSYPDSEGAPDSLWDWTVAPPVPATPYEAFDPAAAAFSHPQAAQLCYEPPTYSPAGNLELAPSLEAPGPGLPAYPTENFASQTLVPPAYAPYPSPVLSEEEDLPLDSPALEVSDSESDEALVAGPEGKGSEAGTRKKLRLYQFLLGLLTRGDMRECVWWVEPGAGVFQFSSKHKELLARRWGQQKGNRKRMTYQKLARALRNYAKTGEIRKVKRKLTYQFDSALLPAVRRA
# Method in brief: as §1
# ELK3 = molecular target: T5, ELK3 (Homo sapiens, UniProt P41970 1-407)
# T5 sequence: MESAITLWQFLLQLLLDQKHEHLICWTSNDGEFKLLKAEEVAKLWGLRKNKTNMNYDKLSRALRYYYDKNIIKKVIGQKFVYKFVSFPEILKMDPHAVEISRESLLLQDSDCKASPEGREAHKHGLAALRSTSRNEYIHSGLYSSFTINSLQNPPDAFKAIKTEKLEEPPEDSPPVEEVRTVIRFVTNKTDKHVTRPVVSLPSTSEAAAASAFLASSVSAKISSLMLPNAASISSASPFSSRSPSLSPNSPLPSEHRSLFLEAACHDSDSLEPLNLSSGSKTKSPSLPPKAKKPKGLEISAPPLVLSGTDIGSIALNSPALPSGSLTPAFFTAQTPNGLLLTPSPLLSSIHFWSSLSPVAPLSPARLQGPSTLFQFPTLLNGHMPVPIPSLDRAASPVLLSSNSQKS
# Method in brief: as §1
# FEV = molecular target: T6, FEV (Homo sapiens, UniProt Q99581 1-238)
# T6 sequence: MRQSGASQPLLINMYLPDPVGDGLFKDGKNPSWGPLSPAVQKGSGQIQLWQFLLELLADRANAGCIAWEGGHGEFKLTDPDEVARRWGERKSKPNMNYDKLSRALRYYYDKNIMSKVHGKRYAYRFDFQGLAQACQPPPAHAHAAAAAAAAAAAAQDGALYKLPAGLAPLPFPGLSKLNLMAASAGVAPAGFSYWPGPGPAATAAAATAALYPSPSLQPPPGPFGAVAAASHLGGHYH
# Method in brief: as §1
# ETV5 = ETV5 (Homo sapiens, UniProt P41161 1-510)
# ETV5, sequence (P41161 whole entry): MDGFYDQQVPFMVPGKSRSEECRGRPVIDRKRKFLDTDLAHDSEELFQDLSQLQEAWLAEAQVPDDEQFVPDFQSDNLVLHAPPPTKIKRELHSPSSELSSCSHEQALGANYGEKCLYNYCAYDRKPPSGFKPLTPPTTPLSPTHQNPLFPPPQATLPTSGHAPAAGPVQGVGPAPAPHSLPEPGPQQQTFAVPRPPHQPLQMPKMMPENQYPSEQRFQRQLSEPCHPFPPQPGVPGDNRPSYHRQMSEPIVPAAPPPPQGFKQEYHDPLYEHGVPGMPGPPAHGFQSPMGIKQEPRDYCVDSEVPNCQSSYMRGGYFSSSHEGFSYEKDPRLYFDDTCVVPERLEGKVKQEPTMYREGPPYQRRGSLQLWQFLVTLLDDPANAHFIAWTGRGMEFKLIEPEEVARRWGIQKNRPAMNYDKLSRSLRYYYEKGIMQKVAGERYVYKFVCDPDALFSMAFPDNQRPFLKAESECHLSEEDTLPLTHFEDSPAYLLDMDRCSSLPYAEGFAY
# Method in brief: as §1
sequence,measurement,setting,value
TGTAAG,binding signal,ELK1,"1.06 fold enrichment (6-mer frequency, TF over GST control)"
same,binding signal,GABPA,"1.03 fold enrichment (6-mer frequency, TF over GST control)"
same,binding signal,ERG,"1.07 fold enrichment (6-mer frequency, TF over GST control)"
same,binding signal,ELF1,"1.11 fold enrichment (6-mer frequency, TF over GST control)"
same,binding signal,EHF,"1.16 fold enrichment (6-mer frequency, TF over GST control)"
same,binding signal,SPIB,"1.06 fold enrichment (6-mer frequency, TF over GST control)"
same,binding signal,ELK3,"1.11 fold enrichment (6-mer frequency, TF over GST control)"
same,binding signal,FEV,"1.06 fold enrichment (6-mer frequency, TF over GST control)"
same,binding signal,ETV5,"1.08 fold enrichment (6-mer frequency, TF over GST control)"
